Compound activity from PubChem BioAssay.
Mot1-301 SUMO = yeast Mot1-301 growth rescue at high temperature, primary screen, SUMOylation pathway inhibitor project, S. cerevisiae, ATP luminescence, 38.5C | S. cerevisiae Mot1-301 growth rescue; percent above DMSO median, 100 means doubled | growth rescue, % at 18.8 µM | 320,000 tested, 1% active;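 active = every valid replicate shows activation above 250% relative to neutral control wells; inactive = the rest, any valid replicate at or below 250%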
NALP1 yeast inh = NALP1 inflammasome inhibitors in reconstituted yeast, colorimetric, S. cerevisiae, triplicate retest; inhibition, % at 10 µM; S. cerevisiae NALP1/ASC/caspase-1 growth, X-gal OD620, 72 h; 280,000 tested, 0.61% active; in the data active = inhibition mostly above about 24%, no sharp cut-off; inactive = mostly below about 32%
NALP3 yeast inh = NALP3 inflammasome inhibitors in reconstituted yeast, primary screen, luminescence, uHTS | Yeast reconstituted NLRP3/ASC/caspase-1, beta-gal luminescence, 24 h | inhibition, % at 10 µM | 330,000 tested, 0.39% active | AID 2825, 2010;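 active = inhibition of 50% or more; inactive = inhibition below 50%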
A1 inh = caspase 3/7 activation in MEF A1-2A-BIM cells, primary screen, A1 inhibitor project, cell-based, luminescence, HTS; Caspase-Glo 3/7 luminescence, 3 h; percent of clofoctol response, vehicle zero; caspase activation, % (no concentration beside the values); 330,000 tested, 0.066% active;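 active = over half of replicate activation scores above 10%, or exactly half above 10 with the replicate mean above 10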
CHT PAM = CHT positive allosteric modulators, primary screen, cell-based, membrane potential dye, choline EC20 | CHT-expressing cells; active compounds read high; LV-AA mutant CHT in HEK293 cells | High affinity choline transporter 1 (Homo sapiens), Q9GZV3 | B-score at 10 µM | AID 488977, 2010 | 310,000 tested, 0.49% active;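 active = initial fluorescence not abnormally high and integrated response B-score, plate-corrected, over 3 SD above library mean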
Target sequence (Q9GZV3 whole entry, looked up): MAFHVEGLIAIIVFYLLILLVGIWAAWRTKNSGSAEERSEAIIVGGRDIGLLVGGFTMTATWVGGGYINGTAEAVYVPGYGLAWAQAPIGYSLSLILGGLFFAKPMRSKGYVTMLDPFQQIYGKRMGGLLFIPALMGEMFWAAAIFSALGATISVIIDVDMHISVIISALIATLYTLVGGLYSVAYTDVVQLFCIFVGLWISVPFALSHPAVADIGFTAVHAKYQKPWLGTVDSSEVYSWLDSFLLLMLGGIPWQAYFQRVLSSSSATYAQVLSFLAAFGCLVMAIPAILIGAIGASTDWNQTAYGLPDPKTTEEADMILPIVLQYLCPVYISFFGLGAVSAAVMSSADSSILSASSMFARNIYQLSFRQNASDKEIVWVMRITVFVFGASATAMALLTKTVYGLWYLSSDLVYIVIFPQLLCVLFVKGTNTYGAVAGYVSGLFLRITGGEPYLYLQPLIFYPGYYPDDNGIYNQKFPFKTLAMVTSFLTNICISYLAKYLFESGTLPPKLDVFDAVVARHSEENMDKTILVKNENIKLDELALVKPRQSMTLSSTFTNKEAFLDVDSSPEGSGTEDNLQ
CHT inh = inhibitors of human choline transporter CHT | 310,000 tested, 0.86% active | High affinity choline transporter 1 (Homo sapiens), Q9GZV3 | B-score at 10 µM | CHT-expressing cells, membrane potential dye, choline response; active compounds read low;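 active = B-score over 3 SD under the library average, and starting fluorescence ratio not unusually high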;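 note: choline stimulus applied at its EC90 after an EC20 pre-addition; B-score computed on integrated fluorescence ratio after choline addition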
CHT act confirm = CHT activators, confirmation, cell-based, membrane potential dye, duplicate | shares compounds with CHT PAM | CHT-expressing cells, membrane potential dye fluorescence (FDSS); % of choline EC20–EC90 response window; HEK293 expressing CHT LV-AA mutant; choline added at its EC20 | activation, % at 10 µM | 2,500 tested, 91% active;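 active = primary screen active, with duplicate mean activation above negative control mean plus 3 SD, cut at about 11% in these data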
HEK293 MP dye = membrane potential response in parental HEK293 cells, counter-screen for CHT activator project, cell-based, membrane potential dye. membrane potential dye fluorescence (FDSS); measured after EC20 choline addition. 2,500 tested, 62% active. shares compounds with CHT PAM. ratio readout change at 10 µM, hits read low. AID 623908, 2012;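 active = duplicate-averaged ratio beyond 3 SD from buffer wells, up or down, though filed actives are nearly all decreases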
Of the large screens only hits and unclear results are named; the others gave an inactive call (follow-up assays come after a bar, where shown). The list is not random: actives were taken first. Their share in the collection is about 3%.

O=C(NCc1cccs1)c1cc2c(s1)-c1ccccc1OC2	none
O=C(O)c1ccc(Nc2cc(Cl)c3nonc3c2[N+](=O)[O-])cc1	none
O=C(NC1CCCC1)C(c1cccs1)N(C(=O)c1csnn1)c1ccccc1F (configuration not stated)	none
Cc1ccc(Nc2nc(-c3c(C)nc4ncccn34)cs2)cc1	CHT PAM 6.75 | CHT act confirm 28.8 | HEK293 MP dye inactive
Cc1cccc(NC(=O)CSCC(=O)N(CCC(C)C)c2c(N)n(Cc3ccccc3)c(=O)[nH]c2=O)c1	none (no result: NALP1 yeast inh)
COC(=O)c1cccc(NC(=O)CC2C(=O)NCCN2C(=O)c2ccc(F)cc2F)c1 (configuration not stated)	none
COc1ccc(NCc2nnc(-c3ccccc3)o2)cc1	none
Cc1cccc2nc(-c3cccnc3)c(NCCC(C)C)n12	none | CHT act confirm 40.7 | HEK293 MP dye inactive
COc1ccc(N2C(=O)/C(=C\c3ccco3)N=C2SCC(=O)N(C(C)C)C(C)C)cc1Cl	none | CHT act confirm 13 | HEK293 MP dye inactive
CC(C)NCCCOc1ccc(Cl)cc1Br	none
O=c1oc2ccccc2c(N2CCC(c3ccccc3)CC2)c1[N+](=O)[O-]	none | CHT act confirm inactive | HEK293 MP dye inactive
CCOc1ccc(C(CC(=O)O)NC(=O)C2c3ccccc3Oc3ccccc32)cc1 (configuration not stated)	none
CCN(CC)C(=O)Cn1cc(C(=O)C(=O)Nc2ccc3c(c2)OCCO3)c2ccccc21	none
CC(c1ccccc1)N(CCC(c1ccccc1)C1CCOC(C)(C)C1)C(=O)c1ccco1 (configuration not stated)	CHT PAM 6.4 | CHT act confirm 34 | HEK293 MP dye inactive
O=[N+]([O-])c1cnc2nc(-c3ccncc3)nn2c1O	none | CHT act confirm 43.7 | HEK293 MP dye -44.8
CCC(=O)c1cn(CC(=O)Nc2ccccc2Cl)c2ccccc12	none
Cn1nc(C(=O)NCCCN2CCCCC2)c2c1-c1ccccc1S(=O)(=O)C2	none
Cc1c(C(=O)N/N=C/c2cccnc2)nnn1-c1nonc1N	none | CHT act confirm 31 | HEK293 MP dye -45
COc1ccc(S(=O)(=O)N2CCCOC2CNC(=O)C(=O)NC2CCCC2)cc1 (configuration not stated)	none
Cc1ccc(CNC(=O)C2CCC(=O)N(C3CC3)C2)cc1 (configuration not stated)	none
Cc1ccc(C(=O)NCCNC(=O)COc2ccc(C)c(C)c2)cn1	none
Cn1c(=O)c2c(ncn2CCCC(=N)N2CCOCC2)n(C)c1=O	CHT PAM 11 | CHT act confirm 78 | HEK293 MP dye -72
CCN(Cc1ccccc1)C(c1ccc(Cl)cc1)c1nnnn1C(C)(C)C (configuration not stated)	CHT PAM 7.2 | CHT act confirm 32 | HEK293 MP dye inactive
COc1ccc2c(c1)[C@@H]1[C@H](CO2)[C@H](c2ccccc2)[C@]2(C)C(=O)Nc3ccc(C)cc3C(=O)N12	none (no result: NALP1 yeast inh)
c1cncc(Nc2nc(-c3cccnc3)cs2)c1	CHT PAM 6.9 | CHT act confirm 43 | HEK293 MP dye -45
CN(C)C=NCCn1c(N2CCOCC2)nc2c1c(=O)n(C)c(=O)n2C	CHT PAM 14 | CHT act confirm 68 | HEK293 MP dye -70
Cn1c(=O)c2c(nc(SCCN3CCOCC3)n2Cc2ccc(F)cc2)n(C)c1=O	none
Cc1ccc(Cn2c(SCCN3CCCCC3)nc3c2c(=O)n(C)c(=O)n3C)cc1	none | CHT act confirm 49 | HEK293 MP dye -44
COC(=O)c1c(NC(NC(=O)c2ccccc2)(C(F)(F)F)C(F)(F)F)sc2c1CCN(C)C2	CHT PAM 7.2 | CHT act confirm 69 | HEK293 MP dye -59
Cc1ccccc1Nc1c(-c2cccnc2)nc2ccccn12	CHT PAM 7.53 (no result: NALP1 yeast inh) | CHT act confirm 49.7 | HEK293 MP dye -51.1
CN(C)C(/C=C/Nc1ccc([N+](=O)[O-])cc1)=C(C#N)C#N	CHT PAM 7.1 | CHT act confirm 30 | HEK293 MP dye -55
NC(N)=NC(=O)c1nc(Cl)c(N2CCCCCC2)nc1N	none (no result: NALP1 yeast inh) | CHT act confirm 42 | HEK293 MP dye -22
CC(=O)c1ccc(NC(=O)COC(=O)CCC2CCCC2)cc1	none (no result: NALP1 yeast inh, CHT PAM, CHT inh)
Cn1c(=O)c2c(nc(SCCN3CCOCC3)n2C)n(C)c1=O	none | CHT act confirm 51 | HEK293 MP dye -51
CCOC(=O)C1=C(C)NC(=S)NC1c1ccc(OCC(=O)N2CCCCC2)cc1 (configuration not stated)	none
CCOC(=O)c1ccc2c(c1)n(CC)c(/C=C/N(C)c1ccccc1)[n+]2CC	CHT PAM 7.43 | CHT act confirm 44.5 | HEK293 MP dye -62.8
COc1ccc(S(=O)(=O)N2c3ccccc3OCC2C)cc1 (configuration not stated)	CHT PAM 7.1 | CHT act confirm 32 | HEK293 MP dye inactive
CC1(C)Cc2cccc(OCC(=O)NCc3cccs3)c2O1	none (no result: Mot1-301 SUMO, NALP1 yeast inh)
CCCCOc1ccc(C(=O)NN2C(=O)NC3(CCCCC3)C2=O)cc1OC	none (no result: NALP1 yeast inh)
Cc1csc(=O)n1CCC(=O)OCC(=O)Nc1ncc(Cl)cc1Cl	none (no result: NALP1 yeast inh)
c1cncc(-c2nc(NCC3CCCO3)c3ccccc3n2)c1 (configuration not stated)	none | CHT act confirm 22 | HEK293 MP dye -33
COc1ccccc1CNC(=O)COC(=O)c1ccc(C(=O)c2ccccc2)cc1	none (no result: NALP1 yeast inh, CHT PAM, CHT inh)
Cc1cccc(NC(=S)N=Nc2c(O)[nH]c3ccccc23)c1	CHT PAM 9.5 (no result: Mot1-301 SUMO) | CHT act confirm inactive | HEK293 MP dye inactive
CC(C)N(C(=O)COC(=O)c1ccccc1C(=O)c1ccc(Cl)c([N+](=O)[O-])c1)C(C)C	none
O=C(O)C1CC=CCC1C(=O)N1CCN(c2nc(-c3ccccc3)c3ccccc3n2)CC1 (configuration not stated)	none
Brc1cc2ccccc2[n+](Cc2ccccc2)c1	CHT PAM 7 (no result: NALP1 yeast inh) | CHT act confirm 76 | HEK293 MP dye -67
CC(C)CC[n+]1ccccc1/C=C/c1ccc(N(C)C)cc1	CHT PAM 11.8 | CHT act confirm 60.0 | HEK293 MP dye inactive
CCCOc1ccc(C(=O)N(CC(C)C)c2c(N)n(Cc3ccccc3)c(=O)[nH]c2=O)cc1	none (no result: NALP1 yeast inh)
C(=N\NC1=NCCN1)/c1ccncc1	CHT PAM 6.4 | CHT act confirm 54 | HEK293 MP dye -54
COC(=O)c1cccc(Nc2ncnc3ccc(C)cc23)c1	none
FC(F)(F)COc1cc(-c2nnc(SCc3ccccc3)n2Cc2ccco2)cc(OCC(F)(F)F)n1	CHT PAM 9.2 | CHT act confirm 24 | HEK293 MP dye inactive
